PubChem BioAssay (Tox21)
Records with an inconclusive call do not appear. Calls of active or inactive are those of the source. Unless noted, the call rests on the fitted dose curve; in most records, active means well fitted curve in the direction sought with a large enough effect in the repeat runs; inconclusive means weak or mixed curves; inactive means no such curve, though single readings can be large; an effect the other way counts as inactive or inconclusive.

Tests used:
[1] = qHTS assay to identify small molecule agonists of the peroxisome proliferator-activated receptor delta (PPARd) signaling pathway - cell viability counter screen (AID 743211); further: nearly all actives have a fitted effect of over 55% in size; further: potency means the concentration at half of the fitted maximal effect
Outline: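 Luminescent ATP viability assay (CellTiter-Glo, 30 min RT) in UAS-bla HEK293H cells carrying the PPAR delta reporter construct, 3000 cells/well, after a 17 h compound treatment at 37 C.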

[2] = qHTS assay to identify small molecule antagonists of the peroxisome proliferator-activated receptor delta (PPARd) signaling pathway - cell viability counter screen (AID 743213); further: nearly all actives have a fitted effect of over 50% in size; further: potency means the concentration at half of the fitted maximal effect
Outline: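 HEK293H cells with the PPARd UAS-bla reporter, co-treated 17 h at 37 C with compounds and L165041 (300 nM final), were lysed with CellTiter-Glo. Luminescence indicated viable cell content.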

[3] = qHTS assay to identify small molecule agonists of the farnesoid-X-receptor (FXR) signaling pathway - cell viability counter screen (AID 743218); further: potency means the concentration at half of the fitted maximal effect; nearly all actives have a fitted effect of over 45% in size
Outline: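 Luminescence from CellTiter-Glo, read after 30 min at RT, reports viability of GeneBLAzer FXR-UAS-bla HEK 293T cells treated 16 h with compounds in the wells used for the beta-lactamase reporter.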

[4] = biological target: Bile acid receptor (Homo sapiens) (UniProt Q96RI1); test: qHTS assay to identify small molecule agonists of the farnesoid-X-receptor (FXR) signaling pathway (AID 743220; active means well fitted activation curve with a large enough effect in the signal ratio in the repeat runs, not every such curve was filed as active; the % refers to the signal ratio; further: on the % scale 0 is the no-effect control and ±100 the full control effect)
Chain of Bile acid receptor (Homo sapiens) (Q96RI1 whole entry, looked up): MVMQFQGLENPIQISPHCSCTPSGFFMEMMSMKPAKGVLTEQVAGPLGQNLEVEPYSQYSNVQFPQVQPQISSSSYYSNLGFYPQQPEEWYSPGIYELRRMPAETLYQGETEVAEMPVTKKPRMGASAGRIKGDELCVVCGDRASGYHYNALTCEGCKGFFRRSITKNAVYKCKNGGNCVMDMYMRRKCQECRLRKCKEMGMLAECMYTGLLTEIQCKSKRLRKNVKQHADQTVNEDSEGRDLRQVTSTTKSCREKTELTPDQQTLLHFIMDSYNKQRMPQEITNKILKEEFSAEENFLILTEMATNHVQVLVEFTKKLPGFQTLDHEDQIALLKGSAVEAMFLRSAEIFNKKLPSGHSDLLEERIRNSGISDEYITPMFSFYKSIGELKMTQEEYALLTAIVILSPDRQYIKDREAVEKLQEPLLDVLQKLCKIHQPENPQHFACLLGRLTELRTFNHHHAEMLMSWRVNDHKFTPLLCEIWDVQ
Outline: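 FXR-UAS-bla HEK 293T cells carrying a UAS-driven beta-lactamase reporter were plated for 5 h at 37C/5% CO2, then exposed to DMSO-dissolved Tox21 10K compounds for 16 h at 37C. A LiveBLAzer B/G FRET substrate was loaded for 2 h at room temperature before fluorescence reading.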

[5] = qHTS assay to identify small molecule agonists of the vitamin D receptor (VDR) signaling pathway - cell viability counter screen (AID 743224); further: nearly all actives have a fitted effect of over 50% in size; further: potency means the concentration at half of the fitted maximal effect
Outline: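 Cytotoxicity counter screen: VDR-bla cells, 16 h compound exposure at 37C, 5% CO2; CellTiter-Glo luminescence, 30 min RT, same wells as bla read.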

[6] = qHTS assay to identify small molecule antagonists of the vitamin D receptor (VDR) signaling pathway - cell viability counter screen (AID 743225); further: nearly all actives have a fitted effect of over 50% in size; further: potency means the concentration at half of the fitted maximal effect
Outline: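 Luminescent cell viability (CellTiter-Glo) in VDR-bla HEK 293T cells after 16 h compound exposure at 37C in the presence of 3 nM final 1-alpha,25-dihydroxy vitamin D3.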

[7] = qHTS assay to identify small molecule antagonists of the retinoid-related orphan receptor gamma (ROR-gamma) signaling pathway - cell viability counter screen (AID 1159520); further: nearly all actives have a fitted effect of over 50% in size; further: potency means the concentration at half of the fitted maximal effect; on activity, negative = cytotoxicity: on the % scale 0 is the no-effect control and ±100 the full control effect
Outline: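 Cytotoxicity was read from cellular ATP (CellTiter-Glo luminescence) after 16 hr at 37 C with 1 uM doxycycline induction. The inducer was added 2 hr after compound transfer to Tet-on ROR gamma CHO cells.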

[8] = biological target: Nuclear receptor ROR-gamma (Homo sapiens) (UniProt P51449); test: qHTS assay to identify small molecule antagonists of the retinoid-related orphan receptor gamma (ROR-gamma) signaling pathway (AID 1159521; further: nearly all actives have a fitted effect of over 50% in size; further: potency means the concentration at half of the fitted maximal effect;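 on activity change, negative = inhibition: CHO cells with doxycycline inducible ROR-gamma driving an RORE luciferase reporter; top concentration of the series differs between compounds; on the % scale 0 is the no-effect control and ±100 the full control effect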)
Outline: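 CHO cells expressing RORγ under a TET-on promoter, luciferase under RORE control. Dox 1 uM final, 16 h; compounds added 2 h prior. Luminescence decrease measured.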

[9] = qHTS assay to identify small molecule agonists of the AP-1 signaling pathway - cell viability counter screen (AID 1159525; calls by dose curve; further: nearly all actives have a fitted effect of over 55% in size; further: potency means the concentration at half of the fitted maximal effect)
Outline: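 Intracellular ATP by Cell Titer Glo luminescence (30 min, RT) in the same ME-180 AP-1-bla wells after the 5 h compound exposure at 37 °C. Normalised to tetra n-octyl ammonium bromide and DMSO controls.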

[10] = qHTS assay to identify small molecule agonists of the RXR signaling pathway - cell viability counter screen (AID 1159529); further: nearly all actives have a fitted effect of over 50% in size; further: potency means the concentration at half of the fitted maximal effect
Outline: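 Same-well viability check after the LiveBLAzer FRET read: CellTiter-Glo added, luminescence measured after 30 min at room temperature. Reporter HEK 293T cells had been treated with compounds for 16 hr following a 5 hr preincubation.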

[11] = qHTS assay to identify small molecule antagonists of the retinoic acid receptor (RAR) signaling pathway (AID 1159552; further: nearly all actives have a fitted effect of over 50% in size; further: potency means the concentration at half of the fitted maximal effect)
Outline: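 Readout: luciferase luminescence, 30 min post-reagent at RT. Setup: C3RL4 RARE reporter cells, compounds plus retinol 1 uM final, 6 hr incubation at 37 C and 5% CO2.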

[12] = biological target: Retinoic acid receptor RXR-alpha (Homo sapiens) (UniProt P19793); test: qHTS assay to identify small molecule agonists of the RXR signaling pathway (AID 1159527; calls by dose curve; further: on the % scale 0 is the no-effect control and ±100 the full control effect; nearly all actives have a fitted effect of over 35% in size)
Chain of Retinoic acid receptor RXR-alpha (Homo sapiens) (P19793 whole entry, looked up): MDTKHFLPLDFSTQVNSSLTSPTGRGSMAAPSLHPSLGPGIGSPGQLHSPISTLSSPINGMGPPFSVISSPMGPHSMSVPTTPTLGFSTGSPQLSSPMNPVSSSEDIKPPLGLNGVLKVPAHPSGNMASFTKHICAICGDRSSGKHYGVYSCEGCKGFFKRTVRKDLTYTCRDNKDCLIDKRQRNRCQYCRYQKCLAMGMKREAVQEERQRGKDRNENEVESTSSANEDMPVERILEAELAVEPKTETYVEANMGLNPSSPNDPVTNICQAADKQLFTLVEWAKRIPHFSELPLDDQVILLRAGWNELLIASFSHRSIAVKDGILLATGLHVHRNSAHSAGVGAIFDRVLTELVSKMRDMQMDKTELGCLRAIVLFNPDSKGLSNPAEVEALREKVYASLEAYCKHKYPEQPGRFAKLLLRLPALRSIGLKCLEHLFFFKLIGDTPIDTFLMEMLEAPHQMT
Outline: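 Beta-lactamase reporter assay, agonist format. Engineered HEK 293T line, charcoal-stripped FBS at 2%, overnight (16 hr) exposure, fluorescence at 460 and 530 nm after 405 nm excitation.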

[13] = qHTS assay to identify small molecule antagonists of the retinoid acid receptor (RAR) signaling pathway - cell viability counter screen (AID 1159551); further: on the % scale 0 is the no-effect control and ±100 the full control effect; nearly all actives have a fitted effect of over 35% in size
Outline: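 C3RL4 RARE-luciferase line; cpds + retinol 1 uM final, 6 h, 37 C/5% CO2; CellTiter-Glo ATP luminescence, 30 min RT.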

[14] = qHTS assay to identify small molecule agonists of the AP-1 signaling pathway (AID 1159526; calls by dose curve; further: potency means the concentration at half of the fitted maximal effect)
[15] = biological target: Peroxisome proliferator-activated receptor delta (Homo sapiens) (UniProt Q03181); test: qHTS assay to identify small molecule antagonists of the peroxisome proliferator-activated receptor delta (PPARd) signaling pathway (AID 743215; active means well fitted inhibition curve with a large enough effect in the signal ratio in the repeat runs, not every such curve was filed as active; the % refers to the signal ratio;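 further: cells stimulated with agonist L165041 at 300 nM final during compound exposure; potency means the concentration at half of the fitted maximal effect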)
Chain of Peroxisome proliferator-activated receptor delta (Homo sapiens) (Q03181 whole entry, looked up): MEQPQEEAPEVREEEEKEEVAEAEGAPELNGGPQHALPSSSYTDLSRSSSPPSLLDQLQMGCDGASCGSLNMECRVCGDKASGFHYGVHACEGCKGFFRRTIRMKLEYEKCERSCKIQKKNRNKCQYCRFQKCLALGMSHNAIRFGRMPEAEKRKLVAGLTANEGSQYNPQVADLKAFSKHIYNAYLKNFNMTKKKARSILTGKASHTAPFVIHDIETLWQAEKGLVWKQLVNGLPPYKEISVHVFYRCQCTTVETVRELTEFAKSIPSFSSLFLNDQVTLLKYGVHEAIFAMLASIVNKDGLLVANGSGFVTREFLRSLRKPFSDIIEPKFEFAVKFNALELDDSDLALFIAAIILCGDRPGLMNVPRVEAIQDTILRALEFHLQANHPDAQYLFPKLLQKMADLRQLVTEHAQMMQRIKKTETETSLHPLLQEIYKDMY
Outline: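 HEK293H GeneBLAzer PPARd UAS-bla reporter cells; cpd + L165041 300 nM final, 17 h 37 C; LiveBLAzer B/G FRET substrate 2 h RT; fluorescence intensity read-out. Antagonist mode.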

[16] = qHTS assay to identify small molecule antagonists of the farnesoid-X-receptor (FXR) signaling pathway - cell viability counter screen (AID 743221; active means well fitted cell-killing curve with a large enough effect in the repeat runs, not every such curve was filed as active)
Outline: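 In GeneBLAzer FXR-UAS-bla HEK 293T cells stimulated with 50 uM chenodeoxycholic acid (final), compounds acted for 16 h at 37 C. Viability was assessed afterwards by CellTiter-Glo luminescence.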

[17] = biological target: Vitamin D3 receptor (Homo sapiens) (UniProt P11473); test: qHTS assay to identify small molecule agonists of the vitamin D receptor (VDR) signaling pathway (AID 743222; calls by dose curve; further: on the % scale 0 is the no-effect control and ±100 the full control effect)
Chain of Vitamin D3 receptor (Homo sapiens) (P11473 whole entry, looked up): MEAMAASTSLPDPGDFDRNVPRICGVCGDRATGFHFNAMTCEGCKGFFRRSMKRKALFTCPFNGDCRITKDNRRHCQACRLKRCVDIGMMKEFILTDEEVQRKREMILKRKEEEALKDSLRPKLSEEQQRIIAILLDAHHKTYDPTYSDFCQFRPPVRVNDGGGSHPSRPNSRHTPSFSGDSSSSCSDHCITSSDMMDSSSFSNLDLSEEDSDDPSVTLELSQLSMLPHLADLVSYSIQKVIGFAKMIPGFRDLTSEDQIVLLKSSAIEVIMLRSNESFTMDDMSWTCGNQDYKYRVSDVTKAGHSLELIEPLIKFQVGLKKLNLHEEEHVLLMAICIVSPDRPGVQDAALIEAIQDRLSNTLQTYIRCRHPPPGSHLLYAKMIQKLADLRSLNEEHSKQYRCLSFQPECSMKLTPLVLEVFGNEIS
Outline: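 Beta-lactamase reporter readout (LiveBLAzer B/G FRET, 2 h RT) in VDR-bla cells after 16 h compound treatment at 37C, 5% CO2; cells pre-incubated 4 h before pin transfer of DMSO solutions.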

[18] = biological target: Vitamin D3 receptor (Homo sapiens) (UniProt P11473); test: qHTS assay to identify small molecule antagonists of the vitamin D receptor (VDR) signaling pathway (AID 743223; active means well fitted inhibition curve with a large enough effect in the signal ratio in the repeat runs, not every such curve was filed as active; the % refers to the signal ratio; further: potency means the concentration at half of the fitted maximal effect)
Outline: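 Agonist 1alpha,25-dihydroxyvitamin D3 (3 nM in well) was added with each compound to VDR-bla cells preincubated 4 h. Cells stood 16 h at 37C, then FRET substrate 2 h at room temperature; fluorescence intensity recorded.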

NCc1cccc(C2CCN(C(=O)c3ccc(C#Cc4ccccc4F)o3)CC2)c1
active: Potency [1] 21.9 µM | Potency [2] 49 µM | Potency [3] 34.7 µM | Potency [5] 54.9 µM | Potency [6] 34.7 µM | Potency [7] 43.3 µM | Potency [8] 34.4 µM | Potency [9] 54.9 µM | Potency [10] 13.8 µM | Potency [11] 54.5 µM
inactive: outcome [4]

[Cl][Eu]([Cl])[Cl]
inactive: Potency [7] | Potency [8] | Potency [9] | Potency [12] | Potency [10] | Potency [13]

C=Cc1ccc(O)c(OC)c1
inactive: Potency [7] | Potency [8] | Potency [9] | Potency [12] | Potency [10] | Potency [13]

O=C1OC2(c3ccccc31)c1ccc(O)c(Br)c1Oc1c2ccc(O)c1Br
inactive: Potency [7] | Potency [8] | Potency [9] | Potency [10] | Potency [11]

C/C=C/C(=O)OCC(C)C
inactive: Potency [7] | Potency [8] | Potency [9] | Potency [10] | Potency [11]
active: Potency [14] 54.9 µM

c1ccc2c(c1)-c1ccc3ccc4cccc5cc-2c1c3c45
inactive: Potency [7] | Potency [8] | Potency [9] | Potency [13]

NCc1ccco1
inactive: Potency [7] | Potency [8] | Potency [9] | Potency [12] | Potency [10] | Potency [13]

N#CCCOCCC#N
inactive: Potency [7] | Potency [8] | Potency [9] | Potency [12] | Potency [10] | Potency [13] | Potency [11]

Nc1ccc(Cl)c([N+](=O)[O-])c1
active: Potency [8] 38.6 µM
inactive: Potency [7] | Potency [9] | Potency [12] | Potency [10] | Potency [13] | Potency [11]

CC(=O)[C@]1(O)Cc2c(O)c3c(c(O)c2[C@@H](O[C@H]2C[C@H](N)[C@H](O)[C@H](C)O2)C1)C(=O)c1ccccc1C3=O
inactive: Potency [1] | Potency [2] | Potency [16] | outcome [17] | Potency [5] | Potency [6] | Potency [8] | Potency [9] | Potency [10]
active: Potency [15] 3.76 µM | Potency [18] 1.9 µM | Potency [7] 26.6 µM | Potency [11] 0.298 µM

COc1cc2ncnc(Nc3cccc(Cl)c3)c2cc1OC
inactive: activity, negative = cytotoxicity [7] -2.63% [at 19 µM] | activity change, negative = inhibition [8] -11.5% [at 19 µM] | viability change, negative = cytotoxic [9] -9.86% [at 15.8 µM] | activation [12] -15.1% [at 15.8 µM] | activity change, negative = cytotoxicity [10] -0.839% [at 15.8 µM] | activity change, negative = cytotoxicity [13] 0.617% [at 19 µM]

CCOC=C(C(=O)OCC)C(=O)OCC
inactive: Potency [7] | Potency [8] | Potency [9] | Potency [12] | Potency [10] | Potency [13] | Potency [11]

Nc1ccc2c(S(=O)(=O)O)cccc2c1S(=O)(=O)O
inactive: Potency [7] | Potency [8] | Potency [9] | Potency [12] | Potency [10] | Potency [11]

CCCCCCCCCCCC(=O)Cl
inactive: Potency [7] | Potency [8] | Potency [9] | Potency [13] | Potency [11]
